# This is a sample that favours compounds with a hit; in the whole collection about 9.2% have one here.
# Rab9 prom act: Rab9 promoter activation. AID 485297. 320,000 tested, 2.8% active. Potency, µM (top dose mostly 9.22 µM), inactives show at the highest dose activation, negative = inhibition, hits mostly activators. Huh7 Rab9 promoter-luciferase reporter, luminescence, 24 h; note: % of control where 0% means no effect; nearly all actives have a fitted effect of over 60% in size
#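 Cell-based reporter: Huh7 stable for Rab9 promoter-driven luciferase, plated in reduced-serum medium with 10% FBS at 1500 cells/well, compound-treated 24 h at 37 °C, luminescence read after 10 min reagent.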
# ELG1 genotox: induces genotoxicity in HEK293T cells with luciferase-tagged ELG1; HEK293T ELG1-luciferase reporter, luminescence, 16 h; Potency, µM (doses to about 46 µM), without a hit: top-dose activity change, positive = activation, most hits filed as activators; 330,000 tested, 1.3% active; AID 504466; note: % of control where 0% means no effect; nearly all actives have a fitted effect of over 60% in size
#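 Luminescence read-out: rising ELG1-luciferase signal, reflecting elevated ELG1 protein under genetic stress, flags genotoxic compounds. Cells were treated for 16 hr at 37 °C before ONE-Glo detection.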
# FLuc counter: counter-screen for miR-21 project: firefly luciferase inhibitors or activators. P08659. purified FLuc, Km substrates, luminescence inhibition. AID 588342. Potency, µM (series often up to 57.5 µM), for the others: at the top dose activity change, negative = inhibition, usual class: inhibitors. 360,000 tested, 6.9% active;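 note: plate controls were vehicle for no effect and reference inhibitor for full effect; nearly all actives have a fitted effect of over 55% in size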
# Target sequence (P08659 whole entry, looked up): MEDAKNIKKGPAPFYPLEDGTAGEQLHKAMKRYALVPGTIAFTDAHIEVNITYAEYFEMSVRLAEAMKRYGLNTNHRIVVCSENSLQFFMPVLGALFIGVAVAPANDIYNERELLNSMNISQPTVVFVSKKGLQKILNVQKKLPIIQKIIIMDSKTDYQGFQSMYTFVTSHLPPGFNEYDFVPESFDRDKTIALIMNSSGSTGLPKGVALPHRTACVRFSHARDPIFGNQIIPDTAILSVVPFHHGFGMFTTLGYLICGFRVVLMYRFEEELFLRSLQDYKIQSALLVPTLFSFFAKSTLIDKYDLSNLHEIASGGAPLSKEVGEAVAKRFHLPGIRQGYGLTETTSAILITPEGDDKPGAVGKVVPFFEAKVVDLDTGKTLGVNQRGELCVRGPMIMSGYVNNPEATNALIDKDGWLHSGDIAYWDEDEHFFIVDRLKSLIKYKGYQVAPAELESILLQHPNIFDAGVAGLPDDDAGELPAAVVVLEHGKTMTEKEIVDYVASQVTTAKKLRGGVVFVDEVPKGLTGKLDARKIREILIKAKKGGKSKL
#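 Purified P. pyralis luciferase (10nM final) with 10uM D-luciferin and 10uM ATP (Km levels) in 50mM Tris acetate pH 7.5, 10mM Mg acetate, 0.01% Tween-20, 0.05% BSA; qHTS 6-point titration, ~60 µM downward; luminescence read.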
# ELG1 repair inh: ELG1-dependent DNA repair inhibition | 330,000 tested, 2.3% active | Potency, µM (highest dose often 46.1 µM), inactives show top-dose activity change, negative = inhibition, actives largely listed as inhibitors | HEK293T ELG1-luciferase reporter, luminescence, 16 h; DNA damage induced by 5-fluorouridine; note: % is set by controls: 0 for no effect and ±100 for the full control effect; nearly all actives have a fitted effect of over 55% in size
#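 Step one: seed 2,000 cells per well. Step two: pin-transfer compound or DMSO alongside 5-fluorouridine. Step three: incubate 16 hr, 37 °C, 5% CO2. Step four: add ONE-Glo, wait 30 min, read luminescence.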
# NPC1 prom act: activates the NPC1 promoter; Huh7 NPC1 promoter luciferase reporter, 24 h; Potency, µM (series often up to 9.22 µM), for the others: at the top dose activation, usual class: activators; 320,000 tested, 2.4% active; note: % of control where 0% means no effect; nearly all actives have a fitted effect of over 60% in size
#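 Luminescence from an NPC1 promoter-driven luciferase reporter in stably transfected Huh7 cells was measured after 24 h compound treatment at 37 °C, followed by 10 min ambient incubation with luciferase detection reagent.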
# SMN2 splice enh: SMN2 splice variant enhancement. HEK293 SMN2-luciferase splicing reporter, luminescence, 30-36 h. Potency, µM (doses to about 46.1 µM), for inactives: top-dose activity change, positive = activation, hits mostly activators. 210,000 tested, 2.8% active; note: % of control where 0% means no effect; nearly all actives have a fitted effect of over 55% in size
#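 qHTS luciferase splicing reporter: luminescence rises when SMN2 exon 7 is included in transfected HEK293 cells. Compound exposure lasted 30-36 h at 37C, with 4.5 mM final sodium butyrate as control, followed by a ONE-Glo read.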
# Active calls of the source: *; ? = inconclusive; / = not tested or not shown; [ ] = dose if it differs, or a comment. Calls come from the whole dose curve; as a rule, active = well fitted curve in the direction sought with a large enough effect; inconclusive = small, poorly fitted or top-dose-only effect, or another doubt; inactive = no such curve, though single readings can be large; an effect the other way counts as inactive or inconclusive. Potency is the fitted concentration of half-maximal effect.
SMILES,Rab9 prom act,ELG1 genotox,FLuc counter,ELG1 repair inh,NPC1 prom act,SMN2 splice enh
O=C(CCCC(=O)OCC(=O)c1ccc(Cl)cc1)NC1CCCCC1,4%,3%,12µM*,8%,3%,/
Cc1cc(NC(=O)c2ccc3[nH]c(C)c(C)c3c2)ccn1,-1%,-5%,15µM*,6%,0%,/
Cc1ccc(C)c(NCC(O)c2ccccc2)c1 (stereo not given),0%,2%,3%,4%,-9%,-4%
CN(C)c1ccc(/C=N/NC(=O)c2nonc2N)cc1[N+](=O)[O-],1%,0%,12µM*,-4%,1%,/
COc1cc(/C=C(/C#N)c2nc3ccccc3c(=O)[nH]2)ccc1O,6%,5%,8.5µM*,?,11%,5%
CC(=O)Nc1ccc(NC(=O)CSc2nccn2Cc2ccccc2)cc1,-2%,-1%,-13%,21µM*,2%,-10%
Cc1cc(=O)cc(C)n1-c1ccc(Cl)cc1,0%,1%,-1%,-16%,-1%,-5%
COc1ccc(/C=N/Nc2nc3ccccc3s2)cc1O,?,2.3µM*,0.24µM*,?,?,17%
COc1ccc2sc(N(CCCN(C)C)C(=O)c3nc4ccccc4s3)nc2c1,12%,4%,-11%,?,0%,10%
O=C(Cc1ccccc1)NC(=S)Nc1ccc2oc(-c3ccccc3F)nc2c1,?,15%,13µM*,?,?,?
COc1ccc(CCNC(=O)c2ccc(CN3CCOCC3)cc2)cc1,-3%,1%,?,-11%,12%,-15%
CCCCCN(C(=O)CCC(=O)OCC(=O)NCc1cccc(OC)c1)c1c(N)n(CCCC)c(=O)[nH]c1=O,5%,4%,-3%,9%,0%,/
CC(C)(C)C(=O)Nc1cccc(-c2cn3cccnc3n2)c1,/,/,-3%,/,/,/
O=C(Cc1ccc(Br)cc1)N1CCCC1,4%,8%,1%,10%,-4%,/
CCC(C(=O)Nc1ccc(C(C)=O)cc1)n1c(C)c2cnn(-c3ccccc3)c(=O)c2c1C (stereo not given),/,/,-3%,/,/,15%
COc1ccc(S(N)(=O)=O)cc1C(=O)OCC(=O)Nc1sccc1C#N,/,0%,/,15%,/,/
COc1cccc(C2(O)CC(C(F)(F)F)=NN2C(=O)c2ccccn2)c1 (stereo not given),?,?,?,?,24%,/
COCCNc1oc(/C=C/c2ccccc2OC)nc1S(=O)(=O)c1ccccc1,6%,0%[9.26 µM],-2%,10µM*,-14%,/
COc1ccccc1CN1CC(C(=O)NCc2c(F)ccc(C)c2F)CCC1=O (stereo not given),?,?,30µM*,?,?,/
CN(C(=S)Oc1ccc(C(=O)Nc2ccccc2)cc1)c1ccccc1,-10%,0%,-12%,18µM*,-3%,-57%
O=C(O)c1cc(-c2ccc3c(c2)OCO3)nc2ccccc12,-7%,4%,8.5µM*,?,9%,14%
COC(=O)Nc1nnc(-c2ccccc2Cl)s1,30%,23µM*,11µM*,?,?,?
COc1ccc(C)cc1NC(=O)c1cc2ccccn2n1,/,/,21µM*,/,/,/
Cc1ccc(-n2c(SCC(=O)Nc3cc(S(=O)(=O)N4CCOCC4)ccc3Cl)nc3ccccc3c2=O)cc1,-5%,0%,-16%,-16%,0%,7%
O=C(Nc1ncccc1Cl)c1ccc2c(c1)OCCO2,2.5µM*,5.2µM*,13µM*,?,3.2µM*,10µM*
SMILES,Rab9 prom act,ELG1 genotox,FLuc counter,ELG1 repair inh,NPC1 prom act,SMN2 splice enh
O=C(Nc1cccc(-c2ccc(N3CCCCC3)nn2)c1)c1ccc(Br)o1,2.8µM*,2.3µM*,0.34µM*,?,1.3µM*,/
Cc1ccc2c(C)c(C(=O)Nc3cccnc3)oc2c1,?,?,6.7µM*,?,24%,-18%
O=C(COc1ccc(Cl)cc1Cl)Nc1ccc(Cl)cn1,?,1.2µM*,0.3µM*,?,0.45µM*,11µM*
COc1cc(NC(=O)Cn2c(SCc3ccc(F)cc3)nc3cccnc32)cc(OC)c1,/,/,2%,/,/,/
COc1ccc(-c2cc(-c3cc(OC)ccc3O)[nH]n2)cc1,?,9.2µM*,24µM*,?,?,?
CC(=O)Nc1ccc(N(CC(=O)NC2CCCCC2)C(=O)Cn2nnc(-c3ccccc3)n2)cc1,-1%,5%,0%,0%,0%,/
CC1CCN(C(=O)c2ccc(NS(=O)(=O)c3ccccc3)cc2)CC1,19%,3%,2%,17%,2%,/
CSc1ccccc1NC(=O)Cn1nc([N+](=O)[O-])cc1C,3%,0%,-14%,9%,1%,2%
COc1ccc(-c2cc(=NC(CC(C)C)C(=O)O)c3cc(C)ccc3o2)cc1 (stereo not given),3%,?,0.85µM*,?,?,11µM*
CC[C@H](C)Cc1cn([C@@H](CCCN=C(NC(=O)OC(C)(C)C)NC(=O)OC(C)(C)C)C(=O)NCCCCCCCCCCC(=O)N2CCN(C(=O)OC(C)(C)C)CC2)nn1,1%,-40%,-2%,7.3µM*,-10%,/
O=c1[nH]c2ccccc2c2ccccc12,-11%[46.1 µM],2%,-11%,?,-1%[46.1 µM],20%
CCc1ccccc1-n1nnc(-c2ccccc2)n1,8%,-2%,2%,-6%,5%,/
COc1ccc(CC(=O)OCC(=O)Nc2ccc(N3CCOCC3)cc2)cc1,-1%,-1%,-3%,?,1%,/
CC(=O)Nc1ccc(SCc2ncc(-c3ccccc3)o2)cc1,0.71µM*,?,13µM*,?,1.4µM*,/
CCOC(=O)C(=CNc1ccc(-c2ccco2)c(Cl)c1)C(=O)OCC,0%,-9%,-20%,?,1%,/
CCOc1ccc(C=Nc2cccc3ncccc23)cc1,2%,0%,21µM*,17%,-1%,-2%
COc1ccc(C)cc1NC(=S)NNC(=O)c1c(Br)cnn1C,1%,-5%,27µM*,?,5%,-9%
COc1ccc(OC)c(-n2nnnc2SCC(=O)Nc2ccc(C(=O)N3CCCCC3)cc2)c1,-3%,-10%,-13%,23µM*,-1%,-37%
CC(=O)Nc1ccc(NC(=O)c2oc3cc(C)c(C)cc3c2C)cc1,-5%,?,-4%,-1%,-1%,-15%
CCCn1nc(C(=O)NCC2COc3ccccc3O2)c2ccccc2c1=O (stereo not given),0%,-3%,2%,21µM*,-2%,/
